# Test results from PubChem BioAssay (NCI).
# The panel holds about 83,000 compounds, 20% with a hit somewhere; the sample as a whole holds those more often.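 Percent growth is the endpoint: 0 to 100 indicates growth inhibition (40 means 60% inhibition), 0 means no net growth, and negative values indicate cell death.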 The source made the active and inactive calls. Rule for the calls: active = growth percent below 10; inactive = the rest.
# Test system: HL-60(TB) leukemia
# Test: NCI-60 one-dose screen, 48 h (100 = growth as untreated, 0 = no growth, -100 = all killed)
# Details: 10 µM unless noted
row,SMILES,growth
1,CN(C)c1ccc2cc3c(cc2c1)Oc1ccccc1N3.[Cl][Zn][Cl],-10.4% (active)
2,COc1cc(NCC(O)CN(CC(C)C)CC(C)C)c2nc(C)ccc2c1 (stereo not given),81.2% (inactive)
3,CC(CNc1nc(Nc2ccc(Cl)c(Cl)c2)nc(C(Cl)(Cl)Cl)n1)N(C)C (stereo not given),-21% (active)
4,COc1ccc(NC(=O)c2cc(NCc3cc(O)ccc3O)ccc2O)cc1,43.8% (inactive)
5,CC1(C)C2CCC1(C)C1(C2)OCCS1 (stereo not given),91.3% (inactive)
6,C[C@H]1c2ccccc2CN1CCCOc1cc2c(cc1OCC1CC1)C1(CCCC1)C(N)=N2,31% (inactive)
7,CCN(CC)c1ccc(/C=C/C2=[N+](C)c3ccccc3C2(C)C)cc1,11.3% (inactive)
8,CCCc1cc2c(cc1Br)OCO2,103% (inactive)
9,O=C(Oc1ccc(CO[N+](=O)[O-])cc1)c1ccccc1,-45.9% (active)
10,Clc1ccc2c(c1)nnn1c3ncccc3c(Br)c21,113% (inactive)
11,Cn1c(/C=C(\C#N)c2cccc(C(F)(F)F)c2)nc2c(N3CCOCC3)nc(Cl)nc21,-25.2% (active)
12,CC(=O)OC1Oc2ccccc2-c2oc(=O)c(-c3cc4ccc(N(C)C)cc4oc3=O)cc21 (stereo not given),-9.4% (active)
13,COC1CC(N)C2OC(c3ccccc3)OCC2O1 (stereo not given),102% (inactive)
14,O=c1oc2ccc(Br)cc2c(=O)n1-c1ccc(Cl)cc1F,-32.8% (active)
15,CSCCCNC(=O)c1ccc2c(c1)/C(=C/c1[nH]c(C)cc1C)C(=O)N2,46.1% (inactive)
16,CCN(CC)CCn1c2ccc(OC)cc2c2sc3cc(OC)ccc3c(=O)c21,7.58% (active)
17,Cc1ccc(NS(=O)(=O)c2ccc(-c3cnc(C4CC4)o3)cc2)cc1,24.3% (inactive)
18,O=C(/C=C/c1ccccc1)c1cccs1,102% (inactive)
19,Clc1ccc(CN2COc3c(ccc4cccnc34)C2)cc1Cl,-63.5% (active)
20,Nc1nc(-c2cc3c(cc2Cl)NC(=O)/C3=C/c2ccc(Cl)cc2)cs1,-11.7% (active)

row,SMILES,growth
1,O=S(=O)(c1ccc(NC(=S)NCc2cccnc2)cc1)N1CCCCC1,64.9% (inactive)
2,CCN(CC)c1ccc(CNc2ccnc3ccccc23)cc1,33.6% (inactive)
3,COC(=O)Cc1nc(C#N)c(N(C)C)o1,99.5% (inactive)
4,N#Cc1ccccc1C#Cc1ccccc1C#Cc1ccc(OCCCCCCOc2ccc(C#Cc3ccccc3C#Cc3ccccc3C#N)cc2)cc1,99.7% (inactive)
5,COc1ccc(-c2cnc(SCC(=O)Nc3ccc(-c4nc5ccccc5s4)cc3)n2-c2ccc(OC)cc2)cc1,106% (inactive)
6,COC(=O)c1cc(=O)nc(N/N=C/c2ccc(C)cc2)s1,105% (inactive)
7,O=C(c1ccncc1)N1N=C(c2ccc(Cl)cc2)C[C@H]1c1cn(-c2ccccc2)nc1-c1ccccc1,107% (inactive)
8,COc1cccc(-c2nn(-c3ccccc3)cc2-c2ccnc(NCCNS(=O)(=O)c3ccc(Cl)cc3)c2)c1,7.06% (active)
9,c1ccc(-c2nc(N3CCNCC3)c3oc(-c4ccccc4)nc3n2)cc1,-46.5% (active)
10,CCN(CCO)CCCOc1ccc2c(Nc3cc(CC(=O)Nc4cccc(F)c4)[nH]n3)ncnc2c1,-2.32% (active)
11,COc1ccc([C@H]2c3[nH]c4ccccc4c3C[C@H]3C(=O)N(CCCCCCC(=O)NO)CC(=O)N23)cc1,5.31% (active)
12,CCCN(CCC)C(=O)[C@H](CC)[C@@H]1CC[C@@H](C)[C@@H]([C@H](C)[C@@H](O)[C@@H](C)C(=O)[C@H](CC)C2O[C@]3(C=C[C@@H](O)[C@]4(CC[C@@](C)([C@H]5CC[C@](O)(CC)[C@H](C)O5)O4)O3)[C@H](C)C[C@@H]2C)O1 (stereo not given in full),-47.7% (active)
13,O=C1CCCN1C1CCN2CCCc3cccc1c32 (stereo not given),92.7% (inactive)
14,O=C1c2ccccc2CCc2ccccc21,90% (inactive)
15,O=C(N/N=C/c1cc2ccccc2c2ccccc12)c1cc(O)c(O)c(O)c1,39.9% (inactive)
16,CC1(C)CC(=O)C2=C(C1)Oc1nc(N)c(C#N)c(N)c1C2c1ccc(F)cc1 (stereo not given),107% (inactive)
17,Cc1cc(N(CCNc2ccnc3cc(Cl)ccc23)Cc2ccc3c(c2)OCO3)nc(N2CCCC2)n1,-61.9% (active)
18,COc1cccc(-c2nn(-c3ccccc3)cc2-c2ccnc(NCCNS(=O)(=O)c3ccccc3)c2)c1,8.92% (active)
19,O=c1cc(C2NCCc3c2[nH]c2ccccc32)c2c(ccc3ccccc32)o1 (stereo not given),48.5% (inactive)
20,CCOc1cccc(-c2nc(N)nc(Nc3ccccc3SSc3ccccc3Nc3nc(N)nc(-c4cccc(OCC)c4)n3)n2)c1,8.5% (active)
